Lassa entry inh: inhibitors of Lassa virus binding or cell entry | Lassa virus pseudotype entry inhibition, cell reporter | Potency, µM (top dose mostly 37.9 µM), for the others: at the top dose activity change, negative = inhibition, hits mostly inhibitors | 1.2% of 300,000 active | AID 540256; calls by dose curve; tested in HEK293 cells; further: potency means the concentration at half of the fitted maximal effect; nearly all actives have a fitted effect of over 50% in size
HCMV antiviral: inhibitors of human cytomegalovirus; HFF cells, HCMV-luciferase reporter, 72 h; hits give low values; activity change, negative = inhibition, % at 57.5 µM; 4.5% of 410,000 active; AID 1259415; in the data active means activity change below about -60%; inconclusive means no clear call, values can overlap the other calls; inactive means above about -39%
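Screen run at 2 compound doses on HFFs infected with reporter HCMV, MOI 1 PFU/cell. Luciferase activity from cell lysates at 72 h post infection gave inhibition relative to buffer-only and Salinomycin wells.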
Marburg entry inh: inhibitors of Marburg virus binding or cell entry; Marburg virus pseudotyped entry inhibition, cell reporter; 1.8% of 300,000 active; Potency, µM (doses to about 37.8 µM), without a hit: at the highest dose activity change, negative = inhibition, hits mostly inhibitors; calls by dose curve; tested in HEK293 cells; further: potency means the concentration at half of the fitted maximal effect
FMDV antiviral: blocks foot and mouth disease virus; 1.2% of 410,000 active; AID 1159524; FMDV antiviral cell-based qHTS; Potency, µM (doses to about 57.9 µM), for inactives: top-dose activity change, negative = inhibition, most hits filed as inhibitors; calls by dose curve; tested in HEK293T cells; further: read-out not given here; potency means the concentration at half of the fitted maximal effect; nearly all actives have a fitted effect of over 45% in size
An asterisk follows results filed as active; u = inconclusive; x = no result shown; [ ] = another dose, or the depositor's remark. A selection: hits, their analogues and other compounds. The true share with any hit is near 6.2%. On the % scale 0 is the no-effect control and ±100 the full control effect.

SMILES | Lassa entry inh | HCMV antiviral | Marburg entry inh | FMDV antiviral
CC1C(=O)OC2C(O)C34C5CC(C(C)(C)C)C36C(OC(=O)C6O)OC4(C(=O)O5)C12O (stereo not given) | x | x | x | -15.6%
Cc1ccccc1CCNCc1c(C(=O)O)c(C)n(Cc2c(F)cccc2Cl)c1C | 3.0%[46.1 µM] | 5.2 | 9.8%[46.1 µM] | -15.1%
CC1Cc2ccccc2N1S(=O)(=O)c1cccc(C(=O)N2CCN(c3ncccn3)CC2)c1 (stereo not given) | u | -98.1* | u | u
Cc1cnc(SCc2ccccn2)nc1C1CCCN(C(=O)c2ccc3c(c2)OCCO3)C1 (stereo not given) | x | x | x | -2.7%
O=C(Nc1ccccc1)C1Cc2c(-c3cccc(F)c3)ccnc2O1 (stereo not given) | x | -30.6 | x | -12.6%
COc1ccc(C)cc1NS(=O)(=O)c1ccc(NC(=O)CN(c2cc([N+](=O)[O-])ccc2C)S(C)(=O)=O)cc1 | u | -35.3 | 3.66µM* | -12.7%
CCNC(=S)N/N=C/c1ccc(C(=O)O)cc1 | u | 5.3 | -6.7% | -5.2%
O=C(O)c1ccc(S(=O)(=O)N2CCCc3ccccc32)cc1 | x | 33.9 | x | -11.6%
COc1ccc(OC)c2sc(N3CCN(C(=O)c4ccc([N+](=O)[O-])s4)CC3)nc12 | -15.0% | -12.0 | -7.3% | -21.6%
CCOc1ccc(N=Cc2c(O)n(CCc3ccc(OC)c(OC)c3)c(=O)[nH]c2=O)cc1 | -17.4% | 17.8 | u | 7.94µM*
CC(=O)Nc1ccc(S(=O)(=O)Oc2ccc(N3C(=O)C4CCCCC4C3=O)cc2)cc1 (stereo not given) | -2.3% | -39.0 | -1.3% | u
CC(=O)N1CC(C)Sc2ccc(S(=O)(=O)NC(C)c3ccccc3)cc21 (stereo not given) | x | -71.6* | x | -9.8%
COc1cccc(C(NC(C)=O)c2ccc3cccnc3c2O)c1 (stereo not given) | u | -99.0* | u | -17.9%
CC(C)n1cc(/C=N/NC(=O)COc2cccc3cccnc23)c2ccccc21 | u | 11.8 | 10µM* | u
Cc1ccc(NC(=O)COC(=O)c2ccco2)cc1 | x | 15.3 | x | 5.8%
O=c1oc2ccccc2cc1-c1csc(Nc2nc3ccc(F)cc3s2)n1 | 1.1% | x | 6.8% | x
Cc1ccc(C(=O)Nc2ccc(F)cc2)cc1NC1=NC2CS(=O)(=O)CC2S1 (stereo not given) | x | -101.3* | x | -12.8%
COc1c(C)cc(NS(=O)(=O)c2ccc3c(c2)OCCO3)cc1C | -30.0%[46.1 µM] | -39.0 | -8.0%[46.1 µM] | -4.4%
CCCn1c(=N)n(CC(=O)c2ccc(Cl)cc2)c2ccccc21 | u | -83.3* | u | 11.9%
COc1ccc(-c2csc(NC(=O)C3CCN(C(=O)c4ccc(F)cc4)CC3)n2)cc1OC | 15.8µM* | x | u | 35.5µM*
COc1ccc(N(CC(=O)Nc2cc(C)on2)S(=O)(=O)c2ccc(Cl)cc2)cc1 | -15.6% | -0.7 | 0.4%[46.1 µM] | -7.8%
Cc1ccccc1CNCCSc1nnnn1-c1ccccc1 | 26.6%[46.1 µM] | -11.7 | 28.3%[46.1 µM] | -10.2%
CN(C)S(=O)(=O)c1cccc(NC(=O)CCc2nc3sc4c(c3c(=O)[nH]2)CCCC4)c1 | x | -67.2* | x | u
O=C1c2ccccc2C(=O)C1(c1ccccc1)N1CCN(c2cccc(Cl)c2)CC1 | -18.0%[46.1 µM] | -21.7 | -6.5%[46.1 µM] | -22.4%
CC(=O)c1c(C)oc2c1C(=O)c1ccccc1C2=O | -10.8% | -72.1* | -1.8% | u
SMILES | Lassa entry inh | HCMV antiviral | Marburg entry inh | FMDV antiviral
CC(C)NC(=O)c1ccc(-n2c(-c3ccccc3)cc3c2CCCCC3)cc1 | 17.0%[46.1 µM] | u | x | 11.7%
CCCCSCCCNC(=O)CN1C(=O)c2cccnc2Oc2ccc(Cl)cc21 | -0.1%[46.1 µM] | 0.0 | x | -7.9%
CCN(CC)CCN1C(=O)C(=O)/C(=C(\O)c2ccc(Cl)cc2)[C@@H]1c1ccncc1 | x | x | 1.9% | x
C[C@H]1[C@@H](NC(=O)Nc2ccc(F)cc2)CC[C@@]23CCCN2C(=O)CCC[C@@H]13 | x | 10.5 | x | x
COc1cccc(-c2nnc3n(Cc4ccccc4Cl)c(=O)c4ccccc4n23)c1O | u | -18.7 | -6.3%[46.1 µM] | -25.7%
CCOc1ccc(CNC(=O)C2CCCN(S(=O)(=O)N(C)c3ccc(F)cc3)C2)cc1OC (stereo not given) | x | -26.2 | -19.8%[46.1 µM] | u
O=[N+]([O-])NC1=NCN(Cc2ccco2)CN1Cc1ccco1 | 8.8% | u | 0.282µM* | -4.3%
COc1ccc(C2c3c(n(C)c4ccccc34)C(=O)N2CC(=O)Nc2ccccc2F)cc1 (stereo not given) | -0.6%[46.1 µM] | 0.0 | x | -8.3%
Cc1ccc(CSc2nc(-c3ccc(C(C)(C)C)cc3)nc3cc(=O)[nH]n23)cc1 | 12.3%[46.1 µM] | -105.4* | x | -12.5%
CCOC(=O)c1ccc(NC(=S)NC(=O)c2cncc(Br)c2)cc1 | 14.0% | -71.9* | 4.8%[46.1 µM] | -7.6%
CN(C(=O)c1cc(-c2ccccc2O)on1)c1ccccc1 | u | 11.0 | u | 0.5%
Cc1ccc(-c2csc(NC(=O)C3=NN(c4ccccc4)C(=O)CC3)n2)cc1 | u | -26.9 | u | 28.2µM*
CC(=O)Nc1cccc(-c2ccnc3c2CC(C)(C(=O)Nc2ccccc2)O3)c1 (stereo not given) | x | u | x | -8.2%
CC(=O)c1ccc(N(C(=O)c2ccco2)C(C(=O)NC2CCCC2)c2cccs2)cc1 (stereo not given) | x | u | -6.0%[46.1 µM] | 31.5%
COCc1cc(N2CCN(C(=O)OC(C)(C)C)C[C@H]2C)ccc1N1CC[C@@H](O)C1 | x | -20.3 | x | x
COC(=O)c1c(NC(=O)c2ccc(S(=O)(=O)N3CCCCC3)cc2)sc2c1CCN(C)C2 | -0.1%[46.1 µM] | -2.0 | x | 11.1%
CCc1cccc(CC)c1N(COC)C(=O)Cn1cnc2ccccc21 | -10.8%[46.1 µM] | u | u | 14.1%
Cc1c(C(=O)Nc2ccc(Cc3ccncc3)cc2)cccc1[N+](=O)[O-] | 1.1% | -78.8* | u | -2.5%
COc1cccc(Nc2nccc3[nH]c(-c4ccc(F)c(F)c4)nc23)c1 | x | -4.6 | x | x
CC1Cc2ccccc2N1C(=O)CSc1nc2c(c(=O)n(C)c(=O)n2C)n1Cc1ccc(F)cc1 (stereo not given) | 8.5% | -105.9* | 16.0% | -12.8%
O=C(Nc1ccccc1O)c1cc(S(=O)(=O)N2CCOCC2)c(Cl)cc1Cl | -17.4%[14.3 µM] | u | u | 15.8µM*
CCC(C)(C)n1nnnc1CN(Cc1ccco1)Cc1cc2cc3c(cc2[nH]c1=O)OCO3 | -29.6% | x | u | -6.0%
CCOc1ccc(NS(=O)(=O)c2ccc(-c3cc(C)no3)s2)cc1 | u | 0.0 | x | -18.6%
Cc1ccc(S(=O)(=O)NC(=O)ON=Cc2ccc3c(c2)OCO3)cc1 | x | -97.7* | x | x
CCCN1CCN(C(=S)Nc2ccccc2C(F)(F)F)CC1 | -19.1% | -82.9* | u | -19.3%
COc1ccc(-n2c(=O)c3c4c(sc3n(Cc3ccccc3)c2=O)CN(C(C)=O)CC4)cc1OC | x | -24.6 | u | 14.0%
Cc1ccc(-c2nnc(Nc3ccc(CC(N)=O)cc3)c3ccccc23)cc1S(=O)(=O)NCCO | x | 15.9 | x | 33.5%
COc1cc2[nH]c(=O)n(CCCCCC(=O)N3CCN(c4cccc(C(F)(F)F)c4)CC3)c(=O)c2cc1OC | u | -70.1* | u | 22.4µM*
CN(C)c1ccc(C(=O)c2ccccc2)cc1 | 5.3% | 41.1 | 7.0% | 20.1%
